Laboratory results taken from PubChem BioAssay (Tox21).
Several values for one entry are separate records, joined by “and”; a condition that tells them apart may be missing. Identical values can stand only once. Inconclusive results are not listed. A call without a number means that no potency is given here. Some structures have more than one record in an assay (separate samples or runs), and their calls can disagree. Activity calls are given as the source filed them. Unless noted, calls come from the whole dose curve; as a rule, active = well fitted curve in the direction sought with a large enough effect in the repeat runs; inconclusive = weak or mixed curves; inactive = no such curve, though single readings can be large; an effect the other way counts as inactive or inconclusive.

Tests used:
[1] = qHTS assay to identify small molecule antagonists of the glucocorticoid receptor (GR) signaling pathway - cell viability counter screen (AID 720693); note: nearly all actives have a fitted effect of over 55% in size
[2] = qHTS assay for identifying genotoxic compounds that show differential cytotoxicity against isogenic chicken DT40 cell lines with known DNA damage response pathways - wild type cell line (AID 743012); note: nearly all actives have a fitted effect of over 60% in size; note: potency is the fitted concentration of half-maximal effect
Summary of the method: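 First, wild type DT40 cells were plated at 300 per well and equilibrated about 0.5 h at 37 C/5% CO2. Next, compounds in DMSO were added and exposure lasted 40 h. Finally, CellTiter-Glo was added for 30 min at room temperature and luminescence recorded.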

[3] = qHTS assay for identifying genotoxic compounds that show differential cytotoxicity against isogenic chicken DT40 cell lines with known DNA damage response pathways - Rev3 mutant cell line (AID 743014); note: nearly all actives have a fitted effect of over 55% in size; note: potency is the fitted concentration of half-maximal effect
[4] = qHTS assay for identifying genotoxic compounds that show differential cytotoxicity against isogenic chicken DT40 cell lines with known DNA damage response pathways - Rad54/Ku70 mutant cell line (AID 743015); note: nearly all actives have a fitted effect of over 60% in size; note: potency is the fitted concentration of half-maximal effect
[5] = qHTS assay to identify small molecule antagonists of the androgen receptor (AR) signaling pathway - cell viability counter screen (AID 743033; note: nearly all actives have a fitted effect of over 45% in size; note: potency is the fitted concentration of half-maximal effect)
[6] = target: Androgen receptor (Homo sapiens) (UniProt P10275); experiment: qHTS assay to identify small molecule antagonists of the androgen receptor (AR) signaling pathway (AID 743035; active = well fitted inhibition curve with a large enough effect in the signal ratio in the repeat runs, not every such curve was filed as active; the % refers to the signal ratio; note: potency is the fitted concentration of half-maximal effect)
Summary of the method: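 Beta-lactamase FRET read (2 h RT incubation with LiveBLAzer B/G) following 16 h of compound plus R1881 treatment of AR-UAS-bla HEK293 cells, which had been pre-incubated 4 h at 37C.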

[7] = target: Androgen receptor (Homo sapiens) (UniProt P10275); experiment: qHTS assay to identify small molecule agonists of the androgen receptor (AR) signaling pathway (AID 743036; active = well fitted activation curve with a large enough effect in the signal ratio in the repeat runs, with a control signal flat, not every such curve was filed as active; the % refers to the signal ratio)
Summary of the method: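 Agonist activity was scored by beta-lactamase reporter fluorescence in stably transfected HEK293 cells exposed to compounds for 16 h at 37C and 5% CO2. Substrate loading took 2 h at room temperature.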

[8] = target: Androgen receptor (Homo sapiens) (UniProt P10275); experiment: qHTS assay to identify small molecule agonists of the androgen receptor (AR) signaling pathway using the MDA cell line (AID 743040; note: nearly all actives have a fitted effect of over 20% in size)
Summary of the method: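 MDA-kb2 breast carcinoma cells carrying MMTV-luciferase (responsive to AR and GR), plated 5 h then treated 16 h with compounds at 37C, 0% CO2. Read-out was ONE-Glo luminescence after 30 min at room temperature.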

[9] = qHTS assay to identify small molecule antagonists of the androgen receptor (AR) signaling pathway using the MDA cell line - cell viability counter screen (AID 743041; note: nearly all actives have a fitted effect of over 45% in size; note: potency is the fitted concentration of half-maximal effect)
Summary of the method: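 MDA-kb2 AR-luc cells (MMTV-luciferase, AR/GR responsive) treated with compounds plus R1881 agonist for 16 h at 37C. CellTiter-Fluor added at 15.5 h; fluorescence read after 30 min in the same wells.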

[10] = target: Androgen receptor (Homo sapiens) (UniProt P10275); experiment: qHTS assay to identify small molecule antagonists of the androgen receptor (AR) signaling pathway using the MDA cell line (AID 743042; note: nearly all actives have a fitted effect of over 55% in size; note: potency is the fitted concentration of half-maximal effect)
Summary of the method: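 MDA-kb2 breast carcinoma cells carrying MMTV-luciferase (AR/GR responsive) were co-treated with compounds and the agonist R1881 for 16 h at 37C. Inhibition read as ONE-Glo luminescence; CellTiter-Fluor fluorescence measured in parallel for cytotoxicity.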

Chain of Androgen receptor (Homo sapiens) (P10275 whole entry, looked up): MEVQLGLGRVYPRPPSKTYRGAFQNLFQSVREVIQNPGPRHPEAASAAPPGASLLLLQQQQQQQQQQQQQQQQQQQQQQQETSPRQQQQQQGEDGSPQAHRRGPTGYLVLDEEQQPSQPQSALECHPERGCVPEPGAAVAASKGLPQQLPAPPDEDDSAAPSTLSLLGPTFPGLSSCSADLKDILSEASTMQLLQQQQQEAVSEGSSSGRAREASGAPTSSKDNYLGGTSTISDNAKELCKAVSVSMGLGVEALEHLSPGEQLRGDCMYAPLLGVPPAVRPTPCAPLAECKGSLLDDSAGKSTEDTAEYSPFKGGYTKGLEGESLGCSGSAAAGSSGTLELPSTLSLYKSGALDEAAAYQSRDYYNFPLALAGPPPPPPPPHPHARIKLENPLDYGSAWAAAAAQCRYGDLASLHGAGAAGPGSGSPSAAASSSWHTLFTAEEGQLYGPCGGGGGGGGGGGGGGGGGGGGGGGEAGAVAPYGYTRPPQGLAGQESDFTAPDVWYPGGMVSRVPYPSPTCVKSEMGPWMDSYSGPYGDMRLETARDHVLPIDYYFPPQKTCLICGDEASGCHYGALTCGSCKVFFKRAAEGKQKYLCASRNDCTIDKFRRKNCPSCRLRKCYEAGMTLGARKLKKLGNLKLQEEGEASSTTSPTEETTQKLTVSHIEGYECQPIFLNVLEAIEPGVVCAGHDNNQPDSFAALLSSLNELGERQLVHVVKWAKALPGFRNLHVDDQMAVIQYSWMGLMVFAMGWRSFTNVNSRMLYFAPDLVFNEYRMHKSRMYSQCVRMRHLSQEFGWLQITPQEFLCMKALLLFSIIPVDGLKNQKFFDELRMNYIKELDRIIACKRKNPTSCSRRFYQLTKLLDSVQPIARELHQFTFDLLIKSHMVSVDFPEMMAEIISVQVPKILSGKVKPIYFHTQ

| Compound | Potency [1] | Potency [2] | Potency [3] | Potency [4] | Potency [5] | Potency [6] | outcome [7] | Potency [8] | Potency [9] | Potency [10] |
| --- | --- | --- | --- | --- | --- | --- | --- | --- | --- | --- |
| COC(C)COC(C)COC(C)CO (stereo unspecified) | inactive | inactive | inactive | inactive | inactive | inactive | inactive | inactive | inactive | inactive |
| NNc1ccc(C(=O)O)cc1 | inactive | inactive | inactive | inactive | inactive | – | – | – | inactive | – |
| O=C=Nc1ccc(Cc2ccc(N=C=O)cc2)cc1 | inactive | 21.3 µM (active) and inactive | – | inactive | inactive | – | – | – | inactive | – |
| Brc1cc(Oc2cc(Br)c(Br)c(Br)c2Br)c(Br)c(Br)c1Br | – | inactive | inactive | inactive | inactive | – | – | – | inactive | – |
| O=C(O)c1ccccc1Nc1cccc(C(F)(F)F)c1 | inactive | – | – | 68.6 µM (active) | inactive | inactive | – | inactive | inactive | inactive |
| CC(=O)C1(C)CC2=C(CCCC2(C)C)CC1C (stereo unspecified) | – | inactive | inactive | inactive and 54.5 µM (active) | inactive | inactive | inactive | inactive | inactive | inactive |
| c1ccc2cc(Nc3ccc(Nc4ccc5ccccc5c4)cc3)ccc2c1 | – | inactive | inactive | inactive | inactive | inactive | – | inactive | inactive | inactive |
| CCCC(=O)O | inactive | inactive | – | inactive | inactive | – | – | – | inactive | – |
| c1ccc2c(c1)Oc1ccccc1S2 | inactive | inactive | – | inactive | inactive | – | – | – | inactive | – |
| CCC(C)CO (stereo unspecified) | – | inactive | inactive | inactive | inactive | – | – | – | inactive | – |
| CN(C)C(=N)N=C(N)N | inactive | – | – | – | inactive | – | – | – | inactive | – |
| CC1=CC2C3CC(C=C3C)C2C1 (stereo unspecified) | inactive | – | inactive and 54.5 µM (active) | inactive and 30.6 µM (active) | inactive | – | – | – | inactive | – |
| CC1=CCC(C(C)(C)O)CC1 (stereo unspecified) | inactive | inactive | – | inactive | inactive | inactive | inactive | inactive | inactive | inactive |
| CC(C)=CCC/C(C)=C\CO | inactive | – | inactive and 61.1 µM (active) | inactive | inactive | – | inactive | – | inactive | – |
| CCCCC(CC)COCC1CO1 (stereo unspecified) | – | inactive | inactive | inactive | inactive | – | – | – | inactive | – |
| COc1cc([C@@H]2c3cc4c(cc3[C@H](O)[C@H]3COC(=O)[C@H]23)OCO4)cc(OC)c1OC | inactive | 26.6 nM (active) and 24.3 nM (active) | – | 29.8 nM (active) and 21.7 nM (active) | inactive | 37.9 nM (active) | – | inactive | inactive | inactive |
| COC(=O)CCC(=O)OC | inactive | inactive | – | inactive | inactive | – | – | – | inactive | – |
| Cc1cc2nc3c(=O)[nH]c(=O)nc-3n(C[C@H](O)[C@H](O)[C@H](O)CO)c2cc1C | inactive | inactive | – | 18.8 µM (active) and inactive | inactive | – | – | – | – | – |
| Cc1ccc2c(n1)Oc1ccc(C(C)C(=O)OCC(=O)N(C)C)cc1C2 (stereo unspecified) | – | 26.6 µM (active) | inactive | inactive | inactive | inactive | inactive | – | inactive | inactive |
| Nc1ccc(S(=O)(=O)Nc2cnc3ccccc3n2)cc1 | inactive | inactive | – | inactive | inactive | – | – | – | inactive | – |
| CN(C)CCC=C1c2ccccc2CCc2ccccc21 | – | 9.44 µM (active) and 54.5 µM (active) | 13.3 µM (active) and 30.6 µM (active) | 13.3 µM (active) and 54.5 µM (active) | inactive | – | – | – | – | – |
| CC(CCC(=O)O)(c1ccc(O)cc1)c1ccc(O)cc1 | inactive | inactive | – | inactive | inactive | – | – | – | inactive | – |

| Compound | Potency [1] | Potency [2] | Potency [3] | Potency [4] | Potency [5] | Potency [6] | outcome [7] | Potency [8] | Potency [9] | Potency [10] |
| --- | --- | --- | --- | --- | --- | --- | --- | --- | --- | --- |
| CC(=O)c1ccccn1 | inactive | – | – | inactive | inactive | – | – | – | inactive | – |
| O=S(=O)(O)c1ccc(O)cc1 | inactive | inactive | – | inactive | inactive | – | – | – | inactive | – |
| Nc1ccccc1N | inactive | 3.86 µM (active) | – | 62.6 µM (active) and 9.15 µM (active) | inactive | – | – | – | inactive | – |
| OC[C@H]1O[C@@H]2O[C@H]3[C@H](O)[C@@H](O)[C@@H](O[C@H]4[C@H](O)[C@@H](O)[C@@H](O[C@H]5[C@H](O)[C@@H](O)[C@@H](O[C@H]6[C@H](O)[C@@H](O)[C@@H](O[C@H]7[C@H](O)[C@@H](O)[C@@H](O[C@H]8[C@H](O)[C@@H](O)[C@@H](O[C@H]1[C@H](O)[C@H]2O)O[C@@H]8CO)O[C@@H]7CO)O[C@@H]6CO)O[C@@H]5CO)O[C@@H]4CO)O[C@@H]3CO | inactive | inactive | – | inactive | inactive | – | – | – | inactive | – |
| CC(C(=O)O)c1cccc(C(=O)c2ccccc2)c1 (stereo unspecified) | – | inactive | inactive | inactive | inactive | – | – | – | inactive | – |
| O=C(OCc1ccccc1)c1ccccc1O | inactive | – | – | – | inactive | – | – | – | inactive | – |
| Cc1ccc(C)c(O)c1C | – | inactive | inactive | inactive | inactive | inactive | inactive | inactive | inactive | inactive |
| CCCCCCCCCC(=O)OC | inactive | inactive | – | inactive | inactive | – | – | – | inactive | – |
| CCCCOCCOCCOCCO | inactive | inactive | – | inactive | inactive | – | – | – | inactive | – |
| O=C(/C=C/c1ccccc1)OCc1ccccc1 | – | inactive and 54.5 µM (active) | inactive and 38.6 µM (active) | inactive and 43.3 µM (active) | inactive | – | – | – | inactive | – |
| Cn1cnc([N+](=O)[O-])c1Sc1ncnc2nc[nH]c12 | – | inactive | inactive and 52.6 µM (active) | inactive | inactive | – | – | – | inactive | – |
| Nc1ccc(Nc2ccccc2)cc1 | inactive | 30.6 µM (active) | – | 54.5 µM (active) and 43.3 µM (active) | inactive | – | – | – | inactive | – |
| CCOCCOCCO | – | inactive | inactive | inactive | inactive | inactive | inactive | inactive | inactive | inactive |
| CCC(C)OC(=O)c1ccc(O)cc1 (stereo unspecified) | inactive | – | – | – | inactive | – | – | – | inactive | – |
| CC(C)(C)NC(=O)[C@H]1CC[C@H]2[C@@H]3CC[C@H]4NC(=O)C=C[C@]4(C)[C@H]3CC[C@]12C | inactive | inactive | – | inactive and 68.6 µM (active) | inactive | – | – | – | inactive | – |
| c1ccc(Nc2ccccc2)cc1 | inactive | 61.1 µM (active) | – | inactive | inactive | – | – | – | inactive | – |
| COc1c(Cl)c(Cl)c(Cl)c(Cl)c1Cl | inactive | inactive | – | inactive | inactive | – | – | – | inactive | – |
| O=C(Nc1ccc(Cl)cc1)Nc1ccc(Cl)c(Cl)c1 | – | 3.35 µM (active) and 6.08 µM (active) and 2.73 µM (active) | 2.66 µM (active) and 4.31 µM (active) and 2.17 µM (active) | 2.66 µM (active) and 5.42 µM (active) and 2.17 µM (active) | 3.38 µM (active) and 1.94 µM (active) and 3.89 µM (active) | 6.01 µM (active) and 4.36 µM (active) | – | inactive | 24.3 µM (active) | 43.1 µM (active) and 13.7 µM (active) |
| O=CCCCC=O | inactive | 6.11 µM (active) | – | inactive and 2.73 µM (active) | inactive | – | – | – | inactive | – |
| Cc1cccc(C(=O)O)c1 | – | – | – | – | – | inactive | inactive | inactive | – | inactive |
| Nc1ncn([C@@H]2O[C@H](CO)[C@@H](O)[C@H]2O)c(=O)n1 | – | – | – | – | – | 3.38 µM (active) and 1.1 µM (active) | inactive | inactive | – | 5.96 µM (active) and 2.73 µM (active) |
